Sampled rows, rich in hits. Any-hit rate of the full collection: about 1.4%.
GRK2 aptamer HTS – inhibitors of human GRK2 displacing RNA aptamer; 330,000 tested, 0.59% active; inhibition of aptamer binding, % at 10 µM; AID 488847; bead flow cytometry, FAM-aptamer displacement from GRK2; P25098;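 active = inhibition of aptamer binding above 40%, roughly 3 SD of noise, on plates passing a quality check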;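 also: median bead fluorescence of bound FAM aptamer so fluorescent compounds give negative values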
A3A deaminase – blocks human APOBEC3A ssDNA deamination. recombinant A3A, FAM/TAMRA ssDNA deamination fluorescence. inhibition, % at 20 µM. 330,000 tested, 0.41% active;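 active = at least 40% inhibition at 20 µM here, with at most 30% in a related deaminase screen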;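 also: plate controls were A3A with DMSO for no effect and wells lacking A3A enzyme for full effect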
Target sequence (P31941 whole entry, looked up): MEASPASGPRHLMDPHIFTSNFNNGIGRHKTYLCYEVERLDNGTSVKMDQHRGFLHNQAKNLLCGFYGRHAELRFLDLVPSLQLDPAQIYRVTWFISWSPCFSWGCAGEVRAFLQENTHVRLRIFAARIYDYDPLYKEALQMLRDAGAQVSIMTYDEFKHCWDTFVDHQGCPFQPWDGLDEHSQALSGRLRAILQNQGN
A3G deaminase – APOBEC3G (human) deaminase inhibition; Q9HC16; 330,000 tested, 0.28% active; recombinant A3G, ssDNA deamination FAM/TAMRA fluorescence; inhibition, % at 20 µM;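 active = inhibition of at least 40% at 20 µM, with no more than 30% in the related APOBEC3A deaminase screen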;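 also: plate controls were DMSO wells with A3G for no effect and wells lacking A3G enzyme for full effect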
Target sequence (Q9HC16 whole entry, looked up): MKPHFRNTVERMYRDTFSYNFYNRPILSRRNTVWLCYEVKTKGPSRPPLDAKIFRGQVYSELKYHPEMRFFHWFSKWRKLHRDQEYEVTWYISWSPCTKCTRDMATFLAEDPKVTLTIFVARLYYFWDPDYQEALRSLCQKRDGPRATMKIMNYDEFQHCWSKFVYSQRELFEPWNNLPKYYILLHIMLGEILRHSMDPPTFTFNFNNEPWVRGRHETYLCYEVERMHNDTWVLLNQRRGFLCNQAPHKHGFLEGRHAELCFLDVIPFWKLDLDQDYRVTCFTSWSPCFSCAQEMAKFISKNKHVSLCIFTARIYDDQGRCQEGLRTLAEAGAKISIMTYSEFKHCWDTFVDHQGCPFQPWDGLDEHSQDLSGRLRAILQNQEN
VLA-4 inh – inhibition in a human VLA-4 binding assay; P13612; VLA-4 expressing cells, ligand binding flow cytometry; inhibition, % (about 7 µM as worked out from the volumes in the protocol); 330,000 tested, 0.2% active; in the data active = inhibition above about 50%
APOBEC3A confirm – APOBEC3A (human) deaminase inhibition, confirmed; inhibition, % at 20 µM; 1,400 tested, 63% active; shares compounds with A3A deaminase; recombinant A3A, ssDNA deaminase UDG fluorescence assay; AID 493151;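 active = inhibition reaching a set limit, 80% of the first screen's cutoff, at 20 µM in any replicate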;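 also: plate controls were DMSO wells with A3A for no effect and wells lacking A3A enzyme for full effect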
UDG ctr A3A – UDG inhibition in APOBEC3A counter-screen. shares compounds with A3A deaminase. UDG counterscreen, FAM/TAMRA uracil oligo fluorescence. inhibition, % at 20 µM. 1,000 tested, under 10 active. AID 504714; call rule not given here
An asterisk follows results filed as active.

What do the screens show for `O=C1CC(N2CCOCC2)C(=O)N1c1ccc(Cl)cc1` (stereo not drawn)?
GRK2 aptamer HTS: 5; A3A deaminase: -1; A3G deaminase: -4; VLA-4 inh: 9

How did CC(Nc1cc(C)cc(C)c1)=[N+](C)CCNS(=O)(=O)c1ccc(Cl)cc1 do in these assays?
GRK2 aptamer HTS: 48*; A3A deaminase: 45*; A3G deaminase: 9; VLA-4 inh: -9; APOBEC3A confirm: 67*; UDG ctr A3A: 0

What do the screens show for `CC(C)(C)NC(=O)COc1ccc(CNCc2ccccn2)cc1`?
GRK2 aptamer HTS: 1; A3A deaminase: 0; A3G deaminase: -8; VLA-4 inh: 9

What do the screens show for `Cc1nn(-c2ccccc2)c(C)c1NC(=O)COC(=O)c1ccccc1`?
GRK2 aptamer HTS: 7; A3A deaminase: 20; A3G deaminase: -3; VLA-4 inh: 0

How did C=CCN=C1N[C@@H](c2cccc(C(F)(F)F)c2)C(C(=O)OC)=C(C)N1CC do in these assays?
GRK2 aptamer HTS: 0; A3A deaminase: 50*; A3G deaminase: 7; VLA-4 inh: 28; APOBEC3A confirm: 71*; UDG ctr A3A: -2

What do the screens show for `O=C(O)COc1ccc(/C=N/NC(=O)C2CCCN2S(=O)(=O)c2ccc(Cl)cc2)cc1` (stereo not drawn)?
GRK2 aptamer HTS: 0; A3A deaminase: 51*; A3G deaminase: 4; VLA-4 inh: 4; APOBEC3A confirm: 13

Results for CCN(CC)c1ccc2nc3ccccc3[n+](CC)c2c1 ?
GRK2 aptamer HTS: 4; A3A deaminase: 79*; A3G deaminase: 23; VLA-4 inh: -5; APOBEC3A confirm: 82*; UDG ctr A3A: 3

How did CCc1cccc(C)c1NC(=O)c1cc(=O)[nH]c2ccc(S(=O)(=O)N3CCOCC3)cc12 do in these assays?
GRK2 aptamer HTS: 4; A3A deaminase: 43*; A3G deaminase: 3; VLA-4 inh: 6; APOBEC3A confirm: 35*; UDG ctr A3A: -3

How did O=C(CN1CCOCC1)N/N=C/c1ccc(-c2ccc(C(=O)O)cc2)o1 do in these assays?
GRK2 aptamer HTS: 0; A3A deaminase: 43*; A3G deaminase: 17; VLA-4 inh: -1; APOBEC3A confirm: 85*; UDG ctr A3A: 6

What do the screens show for `O=C(O)c1nsc(Cl)c1Cl`?
GRK2 aptamer HTS: 1; A3A deaminase: 99*; A3G deaminase: -4; VLA-4 inh: 4; APOBEC3A confirm: -1; UDG ctr A3A: -3

What do the screens show for `O=C1c2c(O)cc(O)cc2O[C@H](c2ccc(O)c(O)c2)[C@H]1O`?
GRK2 aptamer HTS: 0; A3A deaminase: -2; A3G deaminase: -10; VLA-4 inh: 6

How did CCN(CC)CCOc1ccc2c(c1)C(=NO)c1cc(OCCN(CC)CC)ccc1-2 do in these assays?
GRK2 aptamer HTS: 0; A3A deaminase: 47*; A3G deaminase: 26; VLA-4 inh: -13; APOBEC3A confirm: 37*; UDG ctr A3A: -1

Results for O=C(NCc1ccco1)c1nn2c(C(F)(F)F)cc(-c3cccs3)nc2c1Br ?
GRK2 aptamer HTS: 19; A3A deaminase: 0; A3G deaminase: 0; VLA-4 inh: -8

Results for NC(=O)C[n+]1cccc(C(=O)Nc2ccccc2)c1 ?
GRK2 aptamer HTS: 0; A3A deaminase: 76*; A3G deaminase: 19; VLA-4 inh: 0; APOBEC3A confirm: 78*; UDG ctr A3A: -1

How did CCN(CC)CCN(C(=O)CCS(=O)(=O)c1ccccc1)c1nc2cc(OC)c(OC)cc2s1 do in these assays?
GRK2 aptamer HTS: 0; A3A deaminase: -2; A3G deaminase: 0; VLA-4 inh: 6

Results for CCCCn1c(N)c(N(CCOC)C(=O)c2cc(-c3ccc(OC)c(OC)c3)nc3ccccc23)c(=O)[nH]c1=O ?
GRK2 aptamer HTS: 1; A3A deaminase: 52*; A3G deaminase: 9; VLA-4 inh: 7; APOBEC3A confirm: 40*; UDG ctr A3A: -1

Results for CCc1sc(C(=O)Nc2ccc3c(c2)OCCO3)cc1Br ?
GRK2 aptamer HTS: 2; A3A deaminase: 1; A3G deaminase: -7; VLA-4 inh: 10

What do the screens show for `Cc1nonc1NC(=O)CSc1nc2c(C)cccc2cc1C#N`?
GRK2 aptamer HTS: 0; A3A deaminase: -2; A3G deaminase: -15; VLA-4 inh: -41

Results for COC(=O)CCCC1=CC2=CC(=O)C(C)(OC(=O)c3cccs3)C(=O)C2=CN1CCCOC(C)C (stereo not drawn) ?
GRK2 aptamer HTS: 0; A3A deaminase: -2; A3G deaminase: -6; VLA-4 inh: 20

What do the screens show for `O=C(CN1C(=O)NC2(CCCCCCC2)C1=O)NC(=O)NCc1ccco1`?
GRK2 aptamer HTS: 0; A3A deaminase: 1; A3G deaminase: -3; VLA-4 inh: 7

Results for COc1ccc(/C=C/c2ccc3ccccc3[n+]2C)cc1OC ?
GRK2 aptamer HTS: 1; A3A deaminase: 66*; A3G deaminase: 23; VLA-4 inh: -41; APOBEC3A confirm: 81*; UDG ctr A3A: 2

How did CCn1c(SCC(=O)c2ccc3ccccc3c2)nnc1-c1ccco1 do in these assays?
GRK2 aptamer HTS: 0; A3A deaminase: 2; A3G deaminase: 0; VLA-4 inh: 7

How did Cc1ccc[n+](CC(=O)Nc2cc(C(F)(F)F)ccc2N2CCOCC2)c1 do in these assays?
GRK2 aptamer HTS: 0; A3A deaminase: 48*; A3G deaminase: 11; VLA-4 inh: 0; APOBEC3A confirm: 65*; UDG ctr A3A: 3

What do the screens show for `CC(=O)c1cccc(OC(=O)c2ccc3c(=O)n4c(nc3c2)CCC4)c1`?
GRK2 aptamer HTS: 2; A3A deaminase: 65*; A3G deaminase: 21; VLA-4 inh: -4; APOBEC3A confirm: 47*; UDG ctr A3A: -2

Results for CCOc1cc(C(=O)OCC(=O)Nc2cccc(S(=O)(=O)NC3=NCCCCC3)c2)cc(OCC)c1OCC ?
GRK2 aptamer HTS: 0; A3A deaminase: 1; A3G deaminase: -6; VLA-4 inh: -12

What do the screens show for `NCCCC[C@@H]1NC(=O)[C@H](CCC(=O)O)NC(=O)c2cc([N+](=O)[O-])cc(I)c2SC[C@@H](C(=O)NCC(N)=O)NC1=O`?
GRK2 aptamer HTS: 1; A3A deaminase: 3; A3G deaminase: -10; VLA-4 inh: -15

How did Cc1cccc2nc(C(=O)Nc3cc(Cl)ccc3-n3cncn3)cn12 do in these assays?
GRK2 aptamer HTS: 0; A3A deaminase: 49*; A3G deaminase: 9; VLA-4 inh: -8; APOBEC3A confirm: 36*; UDG ctr A3A: -1

Results for O=C(Cn1c(=O)n(Cc2ccco2)c(=O)c2c3c(sc21)CCCCC3)Nc1ccccc1 ?
GRK2 aptamer HTS: 2; A3A deaminase: 49*; A3G deaminase: 20; VLA-4 inh: 13; APOBEC3A confirm: 55*

What do the screens show for `Cc1sc2ncn3c(C)nnc3c2c1C`?
GRK2 aptamer HTS: 5; A3A deaminase: 4; A3G deaminase: 7; VLA-4 inh: -2

How did COc1ccc(CC(=O)Nc2cccc(/C(C)=N/NC(=O)c3cccc([N+](=O)[O-])c3)c2)cc1 do in these assays?
GRK2 aptamer HTS: 2; A3A deaminase: 72*; A3G deaminase: 1; VLA-4 inh: 9; APOBEC3A confirm: 1

How did COC(=O)C1=C(C)N(Cc2ccccc2)C(=NCc2ccc(OC)cc2)N[C@H]1c1ccccc1 do in these assays?
GRK2 aptamer HTS: 0; A3A deaminase: 45*; A3G deaminase: 11; VLA-4 inh: -13; APOBEC3A confirm: 59*; UDG ctr A3A: -2

What do the screens show for `Nc1cc(N)nc(SCC(=O)Nc2ccc(Br)cc2Cl)n1`?
GRK2 aptamer HTS: 1; A3A deaminase: 58*; A3G deaminase: 17; VLA-4 inh: 0; APOBEC3A confirm: 56*; UDG ctr A3A: -2
